One assay relates to Klebsiella pneumoniae. The note with it: Concentration 32 ug.mL-1, ASSAY_TEST Inhibition of Bacterial Growth, detection method Absorption (OD600), MEDIA CAMHB, plate type 384well, NBS, CORNING #3640, time 18 hr.
For a further assay, the system named is Candida albicans. To be noted: 32 ug/mL.
For the next assay, the system named is Cryptococcus neoformans. The note with it: Concentration 32 ug.mL-1, ASSAY_TEST Inhibition of Fungal Growth, detection method Resazurin, Absorption (OD600-OD570), plate type 384well, NBS, CORNING #3640.

Results on 73 compounds are retold here after ChEMBL document CHEMBL4513135, “CO-ADD screening of IQOG CSIS (Spain) compounds”.

Broadly, the Inhibition is the drop in the measured response relative to a control, in per cent.

Values joined by “and” are separate entries in the source; they are usually repeats but may differ in a detail not shown here. Identical values can stand only once. Potency and affinity values are given separately.

With `COc1ccc(-c2cc(-c3cc4c(OC)ccc(OC)c4nc3Cl)cc(=O)[nH]2)cc1`, the results for the Inhibition with Klebsiella pneumoniae, in the assay on Candida albicans and in the assay on Cryptococcus neoformans were 5.89%, 0.7% and -87.69%, respectively.
The matching figures for `N#CC1(Br)C(=NBr)Oc2c(ccc3ccccc23)C1c1ccc([N+](=O)[O-])cc1` (centres undefined): 12.27%, 25.9% and -87.41%.
For `COc1nc2ccccc2cc1C=O` the same measures were -3.66%, 6.13% and -2.5%.
Take `C#CCN(C)Cc1cc2cc(OCCCCC3CCN(Cc4ccccc4)CC3)ccc2n1C`: the Inhibition was 10.12% in the assay on Klebsiella pneumoniae, 2.73% with Candida albicans and -48.77% in the assay with Cryptococcus neoformans.
The matching figures for `C#CCN(C)Cc1cc2cc(OCc3ccccc3)ccc2n1C.O=C(O)C(=O)O`: 16.32%, 2.13% and -91.88%.
For `C#CCN1CCc2nc3nc(N(C)C)c(C#N)cc3c(N)c2C1`, the Inhibition in the assay with Klebsiella pneumoniae was 15.18%; with Candida albicans, 3.18%; in the assay with Cryptococcus neoformans, -99.98%.
`N#CC1(Br)C(=N)Oc2ccc3ccccc3c2C1c1ccccc1` (centres undefined): the Inhibition is 8.56% and 13.61% in the assay on Klebsiella pneumoniae (32 ug/mL); 5.08% and 2.03% in the assay on Candida albicans; -52.48% and -41.25% in the assay on Cryptococcus neoformans (32 ug/mL).
For the compound `C#CCN(C)c1nc(NCCCCC2CCN(Cc3ccccc3)CC2)c(C#N)cc1C#N`, the Inhibition with Klebsiella pneumoniae was 0.44%; with Candida albicans it was 3.03%; in the assay with Cryptococcus neoformans it was -41.21%.
For `N#Cc1cc(C#N)c(NCCCC2CCN(Cc3ccccc3)CC2)nc1N` the same measures were 10.46%, 0.89% and -57.65%.
The matching figures for `Nc1c2c(nc3c1C(c1ccc(O)cc1)c1c(ccc4ccccc14)O3)CCCC2` (centres undefined): 8.92%, 2.15% and -0.6%.
For `CC1=C(CO)C(c2ccc(C#N)cc2)C(C#N)=C(N)O1` (centres undefined), the Inhibition in the assay with Klebsiella pneumoniae was 10.02%; with Candida albicans, 5.46%; with Cryptococcus neoformans it was -8.41%.
The matching figures for `CC1=N/C(=C(\C)c2ccccc2)C(=O)O1`: -1.65%, 0.7% and -3.17%.
The matching figures for `Cc1nc(NCc2ccccc2)c2cnn(-c3ccccc3)c2n1`: 15.01%, -0.57% and -3.46%.
Consider `COc1ccc(C2c3ccc4ccccc4c3OC(=NBr)C2(Br)C#N)cc1OC` (centres undefined), for which the Inhibition in the assay on Klebsiella pneumoniae is 8.89%; with Candida albicans, 5.08%; in the assay with Cryptococcus neoformans, -80.16%.
With `C#CCN(C)Cc1cc2cc(OCCCC3CCN(Cc4ccc(C#N)cc4)CC3)ccc2n1C`, the Inhibition with Klebsiella pneumoniae is 2.67%; in the assay with Candida albicans, 4.18%; in the assay on Cryptococcus neoformans, -50.05%.
For `N#Cc1cc(C#N)c(N2CCCC2)nc1N1CCCC1` the same measures were 22.43%, -0.31% and -5.24%.
For `O=C(O)c1cc2ccccc2[nH]1` [INDOLE-2-CARBOXYLIC ACID] the same measures were 1.67%, 26.2% and -9.27%.
`CC(C)(C)OC(=O)Nc1ccc(Br)cn1`: the Inhibition in the assay on Klebsiella pneumoniae is 23.74%; in the assay with Candida albicans, 1.83%; with Cryptococcus neoformans, -55.05%.
As to `COc1ccccc1C1C(C#N)=C(N)Oc2[nH]nc(C)c21` (centres undefined), the Inhibition in the assay on Klebsiella pneumoniae was 0.76%; in the assay on Candida albicans it was 2.02%; with Cryptococcus neoformans, -7.07%.
On to `Cl.N#Cc1c(N)nc(NCCO)c(C#N)c1-c1ccccc1`, for which the results for the Inhibition with Klebsiella pneumoniae, with Candida albicans and with Cryptococcus neoformans were 7.62%, 1.4% and -7.17%, respectively.
The matching figures for `O=C(NNCc1ccco1)c1cc2ccccc2[nH]1`: 1.78%, -0.84% and -3.8%.
In the case of `CCOC(=O)c1c(C)nc(/N=N/c2nc(C)c(C(=O)OCC)c(-c3ccccc3)c2C#N)c(C#N)c1-c1ccccc1`, the Inhibition is 0.93% in the assay with Klebsiella pneumoniae, -1.11% in the assay on Candida albicans and -2.65% in the assay on Cryptococcus neoformans.
As for `N#Cc1c(N)nc(S)c(C#N)c1-c1ccccc1`, the results for the Inhibition with Klebsiella pneumoniae, in the assay with Candida albicans and in the assay with Cryptococcus neoformans were 24.85%, 0.7% and 1.04%, respectively.
The matching figures for `O=C(O)c1c[nH]c2ccccc12`: -9.13%, 6.48% and -9.05%.
For `C#CCNc1nc(NC2CCN(Cc3ccccc3)CC2)c(C#N)c(-c2ccccc2)c1C#N` the same measures were -8.37%, 5.21% and -52.49%.
For `C#CCN(C)Cc1cc2cc(OC)ccc2n1C` the same measures were 12.36%, 5.35% and -77.43%.
For `C#CCN(C)c1nc(NCC2CCN(Cc3ccccc3)CC2)c(C#N)c(-c2ccccc2)c1C#N`, the figures for the Inhibition in the assay with Klebsiella pneumoniae, in the assay on Candida albicans and in the assay on Cryptococcus neoformans were 6.45%, 0.51% and -3.47%, respectively.
For `Cn1c(CO)cc2cc(OCCCC3CCN(Cc4ccccc4)CC3)ccc21` the same measures were -2.86%, 2.07% and -53.31%.
For `CC(C)NNC(=O)Cc1c[nH]c2ccccc12` the same measures were 18.29%, -0.05% and -1.92%.
The matching figures for `Cc1ccc2[nH]c(=O)c(C=O)cc2c1`: 6.41%, 1.79% and 4.75%.
Turning to `N#Cc1c(N)nc(O)c(C#N)c1-c1ccccc1`, the Inhibition in the assay on Klebsiella pneumoniae is -0.05%; in the assay on Candida albicans, 5.45%; in the assay with Cryptococcus neoformans, -42.69%.
The matching figures for `O=c1oc2cc(O)ccc2cc1-c1ccccc1`: 3.33%, -0.21% and -4.62%.
The matching figures for `N#CC1=C(Cl)Oc2c(ccc3ccccc23)C1c1ccc([N+](=O)[O-])cc1` (centres undefined): 16.96%, 10.5% and -69.24%.
For the compound `N#Cc1c(Cl)nc(NC2CCN(Cc3ccccc3)CC2)c(C#N)c1-c1ccccc1`, the Inhibition in the assay on Klebsiella pneumoniae is 0.34%; in the assay on Candida albicans, -0.87%; with Cryptococcus neoformans, -53.1%.
For `Cn1ccnc1C1C(C#N)=C(N)Oc2c1ccc1cccnc21` (centres undefined) the same measures were 9.74%, 0.91% and -53.28%.
The matching figures for `CSC1=NC2(CC2c2ccccc2)C(=O)N1` (centres undefined): 20.57%, -0.24% and 1.03%.
For `C#CCN(C)Cc1cc2cc(OCCC3CCN(Cc4ccccc4)CC3)ccc2n1C.Cl` the same measures were 16.32%, 3.09% and -83.46%.
`CCOC(=O)C1=C(C)OC(N)=C(C#N)C1c1ccncc1` (centres undefined): the Inhibition with Klebsiella pneumoniae is 10.54%; in the assay with Candida albicans, -1.5%; with Cryptococcus neoformans it was -58.29%.
Turning to `CNN=C1N=C(SCc2ccccc2)SC1=O`, the Inhibition with Klebsiella pneumoniae is 8.63%; in the assay with Candida albicans, -0.64%; in the assay on Cryptococcus neoformans, -3.27%.
Regarding `CCOC(=O)c1c(C)nc(NCC2CCN(Cc3ccccc3)CC2)c(C#N)c1-c1ccccc1`, the Inhibition in the assay on Klebsiella pneumoniae is 9.84%; in the assay on Candida albicans, 2.46%; in the assay on Cryptococcus neoformans it was -54.17%.
The matching figures for `CCOc1nc(N)c(C#N)c(-c2ccccc2)c1C#N`: 4.68%, 1.61% and -46.51%.
The matching figures for `O=C(COc1ccc2ccccc2c1)NNCc1c[nH]c2ccccc12`: 9.52%, 3.01% and -4.32%.
For `COC1=C(C#N)CC(C)C(=O)N1` (centres undefined) the same measures were 6.94%, 1.01% and -33.52%.
For the compound `N#Cc1c(N)nc(NCc2ccccc2)c(C#N)c1-c1ccccc1`, the Inhibition in the assay on Klebsiella pneumoniae is -1.47%; in the assay with Candida albicans, 0.34%; in the assay on Cryptococcus neoformans, -28.27%.
For `Br.C#CCNCC` the same measures were 7.82%, 3.14% and -9.78%.
For `COc1ccc(-c2cc(-c3cc4c(C)cc(C)cc4nc3Cl)cc(=O)[nH]2)cc1` the same measures were 4.51%, 1.74% and 0.64%.
The matching figures for `N#Cc1c(N)nc(NCCCCC2CCN(Cc3ccccc3)CC2)c(C#N)c1-c1ccccc1`: 9.09%, 2.22% and 0.12%.
With `CCOc1nc(N)c(C#N)cc1C#N.Cl`, the Inhibition in the assay on Klebsiella pneumoniae was -1.63%; in the assay on Candida albicans, 2.86%; in the assay on Cryptococcus neoformans, -26.15%.
The matching figures for `COc1cccc(C2C(C#N)=C(N)Oc3ccc4ccccc4c32)c1` (centres undefined): 12.24%, 1.77% and -37.42%.
For `CC(=O)NCCc1ccccc1`, the Inhibition with Klebsiella pneumoniae was 14.22%; in the assay on Candida albicans it was 1.13%; in the assay with Cryptococcus neoformans, -3.47%.
For `CCOC(=O)C1=C(C)Oc2nc3c(c(N)c2C1c1nccn1C)CCCCC3` (centres undefined), the Inhibition was 6.14% with Klebsiella pneumoniae, 3.82% in the assay with Candida albicans and -4.74% in the assay with Cryptococcus neoformans.
For `O=Cc1c(-c2ccc(Br)cc2)nc2ccccn12` the same measures were 19.86%, 0.21% and -4.41%.
The matching figures for `CC#CCN(Cc1ccccc1)c1nc(N)c(C#N)c(-c2ccccc2)c1C#N`: -4.62%, 3.12% and -26%.
For `C#CCN(C)c1nc(N(C)CC#C)c(C#N)cc1C#N` the same measures were 11.71%, 2.14% and -56.65%.
Turning to `O=C1SC(SCc2ccccc2)=NC1=Cc1ccccc1`, the results for the Inhibition in the assay with Klebsiella pneumoniae, with Candida albicans and in the assay on Cryptococcus neoformans were 8.07%, 1.92% and -3.98%, respectively.
Regarding `CCOC(=O)c1c(C)nc2nc3c(c(N)c2c1-c1ccc(OC)cc1)CCCCCC3`, the Inhibition was 2.79% in the assay with Klebsiella pneumoniae, -1.03% with Candida albicans and -97% in the assay with Cryptococcus neoformans.
The matching figures for `CCOc1nc(N)c(C#N)cc1C#N`: 12.55%, 44.3% and -83.12%.
The matching figures for `N#CC1(Br)C(=NBr)Oc2c(ccc3ccccc23)C1c1cccc([N+](=O)[O-])c1` (centres undefined): 24.92%, 10.2% and -69.53%.
In the case of `Cn1c(C(=O)N2CCOCC2)cc2cc(OCCCC3CCN(Cc4ccccc4)CC3)ccc21`, the Inhibition was 2.68% in the assay with Klebsiella pneumoniae, 1.38% in the assay on Candida albicans and -96.05% in the assay on Cryptococcus neoformans.
The matching figures for `Cc1ccc(C=C2N=C(c3ccccc3)OC2=O)cc1`: 9.43%, -0.14% and -5.42%.
The matching figures for `Nc1c2c(nc3nc4ccccc4nc13)CCCC2`: -2.37%, 2.21% and -107.03%.
Consider `C#CCN(C)c1nc(Sc2ccccc2)c(C#N)c(-c2ccccc2)c1C#N`, for which the Inhibition in the assay on Klebsiella pneumoniae is 17.28%; with Candida albicans, 1.53%; with Cryptococcus neoformans, -1.7%.
As for `C=CCNCc1cc2cc(OCCCC3CCN(Cc4ccccc4)CC3)ccc2[nH]1.O.O=C(O)C(=O)O.O=C(O)C(=O)O`, the values for the Inhibition in the assay on Klebsiella pneumoniae, in the assay with Candida albicans and in the assay with Cryptococcus neoformans were -6.45%, 0.53% and -57.95%, respectively.
For `CSC1=NC(=Cc2cn(C(c3ccccc3)(c3ccccc3)c3ccccc3)c3ccccc23)C(=O)N1C` the same measures were -25.3%, -0.44% and -10.07%.
The matching figures for `COC(=O)C(=Cc1ccc(OC)cc1)NC(=O)c1ccccc1`: 13.3%, 6.47% and -1.73%.
The matching figures for `N#Cc1c(N)nc2c(c1-c1ccccc1)CN(Cc1ccccc1)CC2`: 16.71%, 1.07% and -3.99%.
With `C=C1CN(Cc2ccccc2)c2c(C#N)c(-c3ccccc3)c(C#N)c(=N)n21`, the Inhibition with Klebsiella pneumoniae was 17.58%; in the assay on Candida albicans, 2.82%; in the assay on Cryptococcus neoformans it was -53.83%.
For `Cc1ccc(CNNC(=O)c2c[nH]c3ccccc23)cc1` the same measures were 5.46%, -1.04% and -5.03%.
The matching figures for `N#CC1=C(N)NC(=O)CC1c1ccccc1` (centres undefined): 22.17%, 1.7% and -51.84%.
For `COc1cc(C2C(C#N)=C(N)Oc3c2ccc2ccccc32)ccc1O` (centres undefined) the same measures were -1.93%, 22.7% and -42.63%.
For `COc1ccc2c(c1)cc(CN(C)C)n2C`, the Inhibition in the assay with Klebsiella pneumoniae was 9.15%; in the assay with Candida albicans, -0.31%; with Cryptococcus neoformans, -1.62%.
For `C#CCN(C)c1cc(C)nc(C)n1` the same measures were 18.17%, 5.55% and -42.1%.
For `COc1ccccc1C1c2ccc3ccccc3c2Oc2nc3c(c(N)c21)CCCC3` (centres undefined) the same measures were 8.8%, 0.31% and -4.38%.
